# Bioassay records deposited in PubChem BioAssay by several laboratories.
# Cardio protect = cardioprotection against H2O2-induced cell death, primary screen, uHTS, H9c2 cells, ATPLite luminescence; H9c2 cardiomyocytes, H2O2 injury protection, 2 h; protection from H2O2 cell death, % at 20 µM; 360,000 tested, 0.63% active; AID 588492, 2011;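 active = compounds giving at least 50% protection of heart cells from peroxide-induced death in the single-dose screen, raw or plate-pattern-corrected value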
# GAA850 FXN act = FXN promoter activators, primary screen, cell-based, luciferase luminescence, HEK293 lucGAA850. HEK293 lucGAA850 FXN promoter luciferase reporter, 24 h; percent of 10 µM SAHA response. activation, % at 6 µM. 360,000 tested, 0.56% active. AID 540364, 2011;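 active = activation above the average of all compounds screened plus 3 SD, cutoff fixed separately per campaign, cut at about 7.5% in these data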
# SMARCA2 act = SMARCA2 (BRM) function activators, primary screen, cell-based, luminescence, high throughput | MG213 cells, MMTV-luciferase reporter, dexamethasone, overnight | activation, % at 9.1 µM | 370,000 tested, 1% active; in the data active = activation above about 7.8%
# COUP-TFII inh = NR2F2 transcriptional activity inhibitors, primary screen, cell-based, luciferase reporter, HEK293T, luminescence | COUP transcription factor 2 (Homo sapiens), P24468 | 370,000 tested, 0.7% active | HEK293T NGFI-A luciferase reporter | inhibition, % at 8.6 µM | AID 686940, 2013;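 active = inhibition above a per-plate cutoff, mean inhibition of test wells between control levels plus 3 SD, cut at about 38% in these data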;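 also: cells cotransfected with COUP-TFII expression vector driving the NGFI-A reporter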
# Gli-Sufu block = Gli-Sufu pathway antagonists, primary screen, luciferase luminescence, Sufu-KO-LIGHT cells, uHTS; Sufu-KO-LIGHT fibroblasts, Gli luciferase reporter luminescence; inhibition, % at 5 µM; 340,000 tested, 0.74% active; AID 588413, 2011;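 active = inhibition above about 55%, limit read from the data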
# GalR3 antag = GalR3 antagonists in HEK293 cells, primary screen, cell-based, fluorescence readout. AID 651719, 2012. 360,000 tested, 0.44% active. Galanin receptor type 3 (Homo sapiens), O60755. inhibition, % at 3 µM. HEK293 GalR3-CNG cAMP membrane potential fluorescence; galR3 body fused to GalR1 C-terminus;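 active = inhibition above the screen-wide average plus 3 SD, cut at about 13% in these data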;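 also: forskolin and galanin both at EC90 stimulate the cells; cAMP rise reported by CNG channel membrane potential dye signal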
# Target sequence (O60755 1-299 limits assumed): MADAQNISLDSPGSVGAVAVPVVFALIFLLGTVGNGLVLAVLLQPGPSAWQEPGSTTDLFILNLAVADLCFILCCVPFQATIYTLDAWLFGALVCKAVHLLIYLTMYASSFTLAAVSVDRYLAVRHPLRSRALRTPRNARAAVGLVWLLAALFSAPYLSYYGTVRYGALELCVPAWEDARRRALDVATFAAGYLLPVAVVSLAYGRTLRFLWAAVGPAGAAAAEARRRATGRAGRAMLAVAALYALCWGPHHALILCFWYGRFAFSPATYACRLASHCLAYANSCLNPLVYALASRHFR
# VP16 Luc counter = Gal4-VP16 luciferase reporter inhibitors, counter-screen for COUP-TFII antagonist project, cell-based, luminescence, HEK293; AID 687007, 2013; shares compounds with COUP-TFII inh; inhibition, % at 8.5 µM; 2,500 tested, 25% active; in the data active = inhibition above about 13%
# COUP-TFII conf = NR2F2 transcriptional activity inhibitors, confirmation, cell-based, luciferase reporter, HEK293, triplicate; shares compounds with COUP-TFII inh; HEK293 NGFI-A luciferase reporter, luminescence; inhibition, % at 8.5 µM; 2,500 tested, 45% active; AID 687008, 2013;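 active = mean inhibition over three repeats above a set limit taken from the earlier primary screen, cut at about 38% in these data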
# Hits are given with their value; 0 = inactive; - = not tested or not shown. Sampled rows, rich in hits. Any-hit rate of the full collection: about 3.4%.
SMILES,Cardio protect,GAA850 FXN act,SMARCA2 act,COUP-TFII inh,Gli-Sufu block,GalR3 antag,VP16 Luc counter,COUP-TFII conf
CCOc1ccc(OCCn2c(=S)[nH]c3c(N)ncnc32)cc1,0,0,0,0,0,0,-,-
O=C(CSC1=NCCS1)Nc1ccc2ccccc2c1,0,0,0,0,0,0,-,-
CCC(C)Nc1nc(-c2ccccn2)nc2ccccc12 (centres undefined),0,0,0,38,0,0,0,0
COC(=O)[C@]12C[C@H](CC(=O)NCCCCc3ccccc3)C(=O)N(Cc3cccc4ccccc34)C1=C[C@H](COCc1ccccc1)O[C@@H]2C,-,-,0,0,-,-,-,-
Cc1cc(C(=O)COC(=O)c2cccnc2Cl)c(C)n1CC1CCCO1 (centres undefined),0,0,0,63,0,0,0,56
CCOC(=O)Cc1nc(N2CCN(Cc3cccc4c3OCO4)CC2)c2c(C)c(C(=O)OCC)sc2n1,-,-,0,0,-,-,-,-
CCCN(CCC)C1=CC(=[N+]2CCCC2)CC(C)(C)C1,0,0,0,53,82,24,0,43
COc1ccccc1C(=O)NC1CCCCN(Cc2ccc(C)cc2)C1=O (centres undefined),-,-,0,0,-,-,-,-
Cc1csc(CNc2ncnc3ccc(-c4ccoc4)cc23)c1,0,0,0,40,0,0,0,0
CCOC(=O)C1(CC/C(C)=N\NC(N)=O)CC(C)(C)OC1=O (centres undefined),0,0,0,0,0,0,-,-
CN(C)c1ccc(NC(=O)CSc2nnc(-c3cnccn3)n2C)cc1,0,0,0,0,0,0,-,-
CCN(C(=O)c1cnc(N2CCN(c3ncccn3)CC2)c2ccccc12)c1cccc(Cl)c1,0,0,0,50,0,0,0,0
CCOC(=O)N1CCN(S(=O)(=O)c2c[nH]c(C(=O)OC)c2)CC1,0,0,0,0,0,0,-,-
O=C(Nc1ccc2c(c1)OCO2)c1ccc(Br)c(S(=O)(=O)N2CCCC2)c1,0,0,0,42.8,0,0,0,0
Cc1cc(C)c2c(N)c(C(=O)Nc3ncc(C)s3)sc2n1,0,0,0,74,67,0,35,67
Cc1c(C)c2ccc(OCC(=O)Nc3ccccn3)c(C)c2oc1=O,0,0,0,78,0,0,82,98
Clc1ccc(C2=Nn3c(nnc3-c3cc(-c4ccccc4)n[nH]3)SC2)cc1,0,0,0,0,0,0,-,-
CCN1C/C(=C/c2ccc(N3CCOCC3)cc2)C(=O)/C(=C/c2ccc(N3CCOCC3)cc2)C1,0,0,0,37,0,0,24,39
CCOC(=O)[C@]12CCCC=C1N(Cc1ccco1)C(=O)[C@H](CC(=O)N1CCSCC1)C2,-,-,0,0,-,0,-,-
COC(=O)c1ccc(Cn2ccc3ccc(-c4ccc5ccn(Cc6ccc(OC)cc6)c5c4)cc32)cc1,-,-,0,0,-,-,-,-
COCCNC(=O)C1CCCN(C(=O)c2nc3ccccc3s2)CC1 (centres undefined),0,0,0,0,-,0,-,-
COc1ccc(C(C(=O)NC2CCCC2)n2c(CSCCOc3ccccc3)nc3ccccc32)cc1 (centres undefined),-,-,0,70,-,0,28,46
Cc1cc(C)n(-c2ccc(C(=O)Nc3ccc(C)c(S(=O)(=O)N4CCOCC4)c3)cc2)n1,0,0,0,51,0,0,0,0
Cc1nc2c(-c3ccccc3)cnn2c(N)c1-c1ccccc1,0,0,0,69.4,55.8,0,0,72.3
Cc1ccc(OCC(C)CN2CCC(C(O)(c3ccccc3)c3ccccc3)CC2)cc1 (centres undefined),-,-,0,0,-,-,-,-
SMILES,Cardio protect,GAA850 FXN act,SMARCA2 act,COUP-TFII inh,Gli-Sufu block,GalR3 antag,VP16 Luc counter,COUP-TFII conf
Cc1cc(C)nc(NC(N)=NCCc2c[nH]c3ccccc23)n1,0,0,0,40,0,0,0,0
CCc1ccc(OC(C)C(=O)Nc2ccc(S(=O)(=O)Nc3nccs3)cc2)cc1 (centres undefined),0,0,0,0,0,0,-,-
COC(=O)C1CN(Cc2cn(CCOC(C)=O)nn2)CCS(=O)(=O)N1Cc1ccc(F)cc1 (centres undefined),-,-,0,0,-,-,-,-
O=C(c1cccc(S(=O)(=O)N2CCCC2)c1)N1CCN(c2ccccc2)CC1,0,0,0,0,0,0,-,-
O=S1(=O)CC(N2CCCC2)CN1Cc1cn(Cc2ccc(F)cc2)nn1 (centres undefined),-,-,0,0,-,0,-,-
Cc1ccc(-c2nc(-c3ccccn3)no2)cc1,0,0,0,72,75,0,60,78
O=C(NC1=NCCS1)C1COc2ccccc2O1 (centres undefined),0,0,0,49,0,0,19,49
CCOc1ccc(OCCCC(=O)N(CC)CC(=O)Nc2c(F)cccc2F)cc1,0,0,0,0,0,0,-,-
O=C1Nc2ccccc2/C1=C\c1cccn1-c1ccc(OC(F)(F)F)cc1,0,0,0,0,0,0,-,-
CS(=O)(=O)N(CC(=O)N1CCN(Cc2ccc3c(c2)OCO3)CC1)Cc1ccc(Cl)cc1,0,0,0,40,0,0,0,0
COc1cc2nc(CN3CCN(S(=O)(=O)c4ccccc4C(F)(F)F)CC3)[nH]c(=O)c2cc1OC,0,0,0,0,0,0,-,-
CN(CCc1ccccc1)C(=O)c1ccc(NC(=O)Cc2ccc(NC(=O)C3CCCN(C(=O)CCc4ccccc4)C3)cc2)cc1 (centres undefined),0,0,0,73,0,0,0,72
CC(=O)c1cnc2cc(-c3ccccc3)nn2c1C,0,0,0,0,0,0,-,-
O=C(CSc1ccccn1)NC1CCCc2c1cnn2-c1ccccc1F (centres undefined),0,0,0,0,-,0,-,-
CCOC(=O)c1ccc(NC(=O)c2cccc(S(=O)(=O)N3CCOCC3)c2)cc1,0,0,0,38,0,0,0,0
N#CC(C#N)c1ccnc2ccccc12,0,0,0,40,-,0,0,0
CCOc1ccc(Cl)cc1S(=O)(=O)N1CCC(C(=O)NCC2CCCO2)CC1 (centres undefined),0,0,0,0,0,0,-,-
CC(C)N(Cc1nccn1C)C(=O)c1cc(COc2ccc3ncccc3c2)on1,0,0,0,40.1,0,0,0,0
